Data on 96 compounds can be found in PubChem BioAssay AID2315 (National Center for Advancing Translational Sciences (NCATS), 2010).

Structures are written as SMILES. Out of some 290,000 compounds screened, about 27,000 (9.3%) were called active. No stated cut-off is given here; in the data, active means inhibition mostly above about 28% (no sharp cut-off); inactive means mostly below about 43%. This excerpt belongs to a sample that is enriched for actives.

The assay is described as follows: A qHTS for Small Molecule Inhibitors of Shiga Toxin. Further: 0% is about no effect. The note with it: Vero cells, Shiga toxin protein synthesis inhibition reporter; at 38.7 µM, hits give high values. (In general: qHTS replaces the single test concentration by a dilution series.)
As to `CCCCOc1ccc(-c2ncc(C(=O)OCC)c(N)n2)cc1`, the inhibition (as a rule, the change of the read-out against control, counted positive when it falls) was 21.7% (inactive). As for `COc1cc(CNc2ncn[nH]2)ccc1OCc1ccccc1C`, the figure is 67.9% (active). As for `COc1ccc(C)cc1Nc1n[n+](-c2ccccc2)c(-c2cccc(Cl)c2Cl)s1`, the figure is -3.92% (inactive). As for `O=C(Nc1nc(-c2ccncc2)cs1)C1COc2ccccc2O1` (stereo unspecified), the figure is -4.34% (inactive); as for `COC(=O)c1ccc(S(=O)(=O)N2CCc3ccccc3C2)cc1`, -1.69% (inactive); as for `CC(C)c1ccc(/C=C2\NC(=O)NC2=O)cc1`, 38.8% (inactive). Turning to `O=C(NCc1cccc(C(F)(F)F)c1)c1cccc(S(=O)(=O)N2CCN(Cc3ccccc3)CC2)c1`, the inhibition is -21.6% (inactive). As for `O=C(N/N=C/c1c[nH]c2ccccc12)c1ccccc1O`, the figure is 46.2% (active). As for `Cc1cc(C)cc(NC(=O)CSc2ccccc2)c1`, the figure is 29.4% (inactive); as for `CCOc1ccccc1N1C(=O)CC(Sc2nccc(C)n2)C1=O` (stereo unspecified), 10.8% (inactive). As for `CC(=O)Nc1ccc(S(=O)(=O)N2CCC(NC(=O)c3ccccc3)CC2)cc1`, the figure is 37.8% (inactive). As to `O=C(c1ccc(Cn2cc([N+](=O)[O-])cn2)o1)N1CCCC1`, the inhibition is -5.81% (inactive).

In the case of `CN(CCc1ccccc1)c1ccc([N+](=O)[O-])cn1`, the inhibition was -3.15% (inactive).

On to `NS(=O)(=O)c1cccc(NC(=O)COC(=O)/C=C/c2ccco2)c1`, for which the inhibition is 26.6% (inactive). As for `Cc1ccc(-n2nc3c(=O)n(C(C)C(=O)NCc4ccc5c(c4)OCO5)nc(C)c3c2C)cc1` (stereo unspecified), the figure is -4.41% (inactive).

On to `O=C(CCN1C(=O)c2ccncc2C1=O)Nc1ccc2c(c1)OCCO2`, for which the inhibition was 13.6% (inactive). As for `O=C(NCCCN1CCOCC1)C1CCCN(S(=O)(=O)N2CCCCC2)C1` (stereo unspecified), the figure is -9.17% (inactive). As for `O=C(CCN1c2ccccc2Sc2ccccc21)Nc1ccccc1`, the figure is -1.29% (inactive); as for `COc1cccc(CNS(=O)(=O)c2ccc3c(c2)N(C(C)=O)CCS3)c1`, -13.7% (inactive).

Regarding `COc1ccc(CCNC(=O)CSCc2ccc(Br)cc2)cc1OC`, the inhibition was -18.8% (inactive). Consider `Cc1ccc(-n2[nH]c(C)c(/C=N/NC(=O)c3cccc([N+](=O)[O-])c3)c2=O)cc1C`, for which the inhibition was 62.4% (active). With `COc1ccc(-n2nc(C(=O)NCC(=O)N3CCC(C(N)=O)CC3)c3ccccc3c2=O)cc1OC`, the inhibition is -12.3% (inactive).

Take `CCOC(=O)c1cc(C)nc(S(C)(=O)=O)c1C#N`: the inhibition was 47.2% (inactive). With `COC(=O)Cn1cc(C(=O)c2cccs2)c2ccccc21` the figure was 2.14% (inactive). With `O=S(=O)(Nc1cccc(-n2cnnn2)c1)c1cnc(Cl)c(Cl)c1` the figure was -9.74% (inactive); with `Cc1cccc(C(=O)NC(=S)N(C)C2CCCCC2)c1`, 117% (active). As for `COc1cccc(CN2CCN(Cc3ccc4cccc(F)c4n3)CC2CCO)c1` (stereo unspecified), the figure is 12.8% (inactive).

As to `COc1ccc(C(=O)C2CCCN(S(=O)(=O)c3cccc(C)c3)C2)c(C)c1` (stereo unspecified), the inhibition was -2.5% (inactive). Consider `CCC(C)(C)NC(=O)C(c1ccc(OC)cc1)N(C(=O)CCC(=O)Nc1cc(C)on1)c1ccc(OC)cc1OC` (stereo unspecified), for which the inhibition is 8.4% (inactive). With `COc1cccc(/C=C2/SC(=S)N(CC(=O)NC3C=CS(=O)(=O)C3)C2=O)c1` (stereo unspecified) the figure was 16.1% (inactive); with `COc1ccc(C2=NN(C(=O)c3ccccc3C(=O)O)C(c3ccccc3O)C2)cc1` (stereo unspecified), 162% (active).

For the compound `C/C(=N/Nc1nc(-c2ccccc2)c(CC(=O)O)s1)c1ccccc1`, the inhibition was 68.4% (active).

On to `CC(=O)c1ccc2c(c1)OCCOCCOc1ccc(C(C)=O)cc1OCCOCCO2`, for which the inhibition is -5.3% (inactive). With `CCc1ccc(C(=O)NN=C2CCCCCC2)s1` the figure was 50.4% (active); with `NC(=O)C1CCN(C(=O)COc2cccc3cccnc23)CC1`, 33.9% (inactive); with `Cn1cccc1/C=N/NC(=O)CNc1cccc2ccccc12`, 6.61% (inactive). Take `O=C1CCC(=O)N(c2ccccc2)N1`: the inhibition was -5.13% (inactive). With `CCCC(=O)Nc1cccc(-c2cn3ccsc3n2)c1` the figure was 22.4% (inactive). With `O=C(c1ccc(S(=O)(=O)c2ccccc2)cc1)N1CCCCCC1`, the inhibition was 1.55% (inactive). With `COc1cc(OC)cc(-c2nnc(SCC(=O)Nc3ccc(C(=O)O)cc3)s2)c1` the figure was -9.81% (inactive). For the compound `C/C(=N\NC(=O)c1ccc(C)cc1)C1C(=O)c2ccccc2C1=O`, the inhibition is 40.4% (active). On to `CC(OC(=O)CN1C(=O)COc2ccccc21)C(=O)NCc1ccc(F)cc1` (stereo unspecified), for which the inhibition is -12.1% (inactive). As for `CC(=C1C(=O)c2ccccc2C1=O)N1CCN(c2ccccn2)CC1`, the inhibition is 2.68% (inactive). With `COc1cc(OC)c(C(=O)NCc2ccc3c(c2)OCO3)cc1OC` the figure was -10.8% (inactive); with `CCCCN1Cc2c(nc3cc(-c4ccccc4)[nH]n3c2=O)C1=O`, 2.49% (inactive); with `Cc1cc2c(s1)c1cnn(Cc3c(F)cccc3Cl)c(=O)c1n2C`, 12.5% (inactive). With `CCOC(=O)c1cc2n(c1N)-c1ccccc1C2=O` the figure was 72.9% (active); with `Cc1ccc(NC(=S)NC(=O)/C=C/c2ccc(Cl)cc2)cc1`, 13% (inactive); with `COc1ccc(OC)c(CCNC(=O)CCn2ccc3cc(S(=O)(=O)N4CCCC4)ccc32)c1`, 1.48% (inactive). With `Cc1cccc(-n2cc(CN3CCN(C(=O)c4ncn[nH]4)CC3)c(-c3cccc(F)c3)n2)c1` the figure was 63.8% (active); with `CCOc1ccc(/C(O)=C2\C(=O)C(=O)N(c3ccc(OC)cc3)C2c2ccccc2[N+](=O)[O-])cc1` (stereo unspecified), 26.8% (active); with `Cc1nnc(OCC(=O)NCCC2=CCCCC2)c2ccccc12`, -1.67% (inactive).

As for `CC(=O)c1cc2c(cc1NC(=O)Cn1nc(-c3ccc(F)cc3)ccc1=O)OCO2`, the inhibition is 20.6% (inactive). As for `CC(C)(C)C1CCC(=NNC(=O)c2ccc(Br)o2)CC1` (stereo unspecified), the figure is 50.9% (active). On to `CCOc1ccc(OCC)c(-c2c(=O)n(OCc3ccc(Cl)cc3)c3ccccc3[n+]2[O-])c1`, for which the inhibition is 10.2% (inactive).

For the compound `CCCNC(=O)c1c(Cl)cnn1-c1ccc(C)cc1`, the inhibition is 59.9% (active). With `Cc1nn2cc(-c3ccc(Cl)cc3)cnc2c1Br` the figure was 38.8% (active). As for `N#CCSc1nc(-c2ccccc2)nc2ccc(F)cc12`, the figure is 4.25% (inactive); as for `COc1ccc(CN2CN(C3CCCC3)CSC2=S)cc1`, 17.5% (inactive).

On to `COc1cccc(N(CC(=O)NC2CCCC2)C(=O)CCCC(=O)Nc2ccccn2)c1`, for which the inhibition was -5.09% (inactive).

For `COC(=O)C1CCCCN1C(=O)c1ccc(OC2CCN(C(C)=O)CC2)c(OC)c1` (stereo unspecified), the inhibition was 20.4% (inactive). On to `COC(=O)c1cccc(N(C(=O)c2ccco2)C(C(=O)NC2CCCC2)c2ccco2)c1` (stereo unspecified), for which the inhibition is -1.98% (inactive).

Turning to `O=C(NCc1cccc(Cl)c1)C1CCC(=O)N(C2CC2)C1` (stereo unspecified), the inhibition is 1.78% (inactive).

With `CC1CCc2c(sc(NC(=O)c3ccc(Cn4cc(Br)cn4)o3)c2C(N)=O)C1` (stereo unspecified), the inhibition is 14.4% (inactive). As for `COc1ccc(NC(=O)c2ccc(OC)cc2)cc1`, the figure is 105% (active).

Turning to `CNC(=O)c1ccc2nc(NC(C)=O)sc2c1`, the inhibition is 45.1% (active). For `c1ccc(-c2cn3cccnc3n2)cc1`, the inhibition is 58.5% (active). As for `C[C@H](NC(=O)[C@@H]1Cc2ccccc2CN1C(=O)OC(C)(C)C)C(=O)NC1CCCC1`, the figure is -6.03% (inactive); as for `CCC(=O)N1CCN(c2ccccc2NC(=O)COc2cccc(C)c2C)CC1`, -4.98% (inactive).

As to `Cc1ccc(OCC(=O)Nc2ccc3oc(=O)ccc3c2)cc1C`, the inhibition was -5.7% (inactive). `O=C(Nc1cccc([N+](=O)[O-])c1)Nc1ccc(Cl)cn1`: the inhibition was 0.898% (inactive). Consider `CCc1ccc(Nc2nnc(SCC(=O)c3ccc4c(c3)NC(=O)CO4)s2)cc1`, for which the inhibition is 32.3% (inactive). As for `COc1ccc(Cn2c(-c3ccc(Cl)cc3)c[n+]3ccccc23)cc1`, the figure is 96.6% (active); as for `Cc1cc(=O)oc2c(C)c(OCC(=O)NCCc3ccc(S(N)(=O)=O)cc3)ccc12`, -5.85% (inactive); as for `O=C(Cc1cccs1)Nc1nnc(C2CC2)s1`, 18.3% (inactive). As for `CC(=O)c1cccc(S(=O)(=O)N2CCC(n3nnc4cc(F)ccc43)CC2)c1`, the figure is 7.77% (inactive). As to `COc1ccc(N2CCN(C(=O)CSc3nc4cc(OC)c(OC)cc4cc3C#N)CC2)cc1`, the inhibition is 18.6% (inactive). With `CCCc1cc(=O)oc2c(C)c(OC(C)C(=O)NCC(O)c3ccccc3)ccc12` (stereo unspecified) the figure was -4.11% (inactive). As for `CCCCCC(=O)NC(=S)NNC(=O)c1ccc([N+](=O)[O-])cc1`, the figure is -13.4% (inactive); as for `CCOc1cc(C(=S)N2CCOCC2)ccc1O`, -8.19% (inactive). Regarding `Cc1ccccc1Nc1nc(N)nc(CSc2nnc3ccccn23)n1`, the inhibition was 37.1% (inactive). As for `FC(F)(F)c1cccc(N/N=C/c2ccccc2)c1`, the figure is 33.8% (inactive).

`COCCCNC(=O)COc1cc(C)c(Cl)c(C)c1`: the inhibition was -11.4% (inactive). As for `COc1cc(/C=C2/C(=O)ON=C2C)ccc1OCc1cccc(F)c1`, the figure is 55.1% (active); as for `NC(=O)CCN1CCN(S(=O)(=O)/C=C/c2ccccc2)CC1`, 3.87% (inactive); as for `Oc1c(Cl)cc(Cl)cc1/C=N/c1ncn[nH]1`, -2.31% (inactive). With `O=C(Nn1cnc2ccccc2c1=O)c1ccccc1` the figure was 58.6% (inactive); with `C=CCNc1nc(Nc2ccc(Cl)cc2)nc(OC)n1`, 71.3% (active); with `O=C(Cc1ccccn1)c1ccc(O)cc1O`, -4.76% (inactive). With `Cc1nnc(NC(=O)C(c2ccccc2)c2ccccc2)s1` the figure was -9.41% (inactive); with `COC(=O)CC1=NN(c2ccccc2)C(=O)C1`, 17.6% (inactive); with `C=C1CCN(C(CC(C)C)C(=O)NCc2cc(OC)c(OC)c(OC)c2)S(=O)(=O)c2ccccc21` (stereo unspecified), -0.34% (inactive). In the case of `CC(=O)Nc1ccc(NC(=O)COc2ccccc2C(=O)Nc2cccc(Cl)c2Cl)cc1`, the inhibition was 12.3% (inactive). With `Cc1c(C(=O)OC(C)C)sc(NC(=O)c2cccnc2)c1C#N` the figure was 30.6% (inactive). With `Cc1ccccc1CN1CCC(C(=O)Nc2ccc(Oc3cccnc3)cc2)CC1` the figure was -3.91% (inactive); with `Cc1cccc(S(=O)(=O)CC(=O)Nc2nc(-c3ccccc3)cs2)c1`, -3.62% (inactive).
